Source: PubChem BioAssay (NCATS)
Unmarked numbers belong to inactive results. Calls come from the whole dose curve; as a rule, active = well fitted curve in the direction sought with a large enough effect; inconclusive = small, poorly fitted or top-dose-only effect, or another doubt; inactive = no such curve, though single readings can be large or run the other way.

Test: Cellular Toxicity (caspase-3) MRC-5 (AID 659)
Conditions: MRC-5 cells, luminescence, normalized: DMSO 0%, 10 µM staurosporine 100%; series mostly up to 91.7 µM; caspase-3 activation: at the top concentration
In short: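 MRC-5 human normal lung fibroblasts, 1500 cells/well, treated 16 h at 37 °C in complete medium. Caspase 3/7 measured by Caspase-Glo luminescence after 1 h at room temperature. Normalized to DMSO and 10 uM staurosporine; AC50 from Hill fit.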

Compound	caspase-3 activation
CCC1CO1 (stereo unspecified)	-1.33%
O=Nc1ccc(NO)cc1	-2.17%
C=Cc1ccccn1	0.252%
CCNc1ccccc1	1.58%
O=C(O)CNC(=O)c1ccc([N+](=O)[O-])cc1	1.03%
CCCCC/C=C/C=C/C=O	3.96%
C=C(C)C(=O)OCC(C)C	0.465%
C[C@@H]1CC2(OC[C@]3(C)O[C@H]23)O[C@H]2C[C@@]3(C)[C@@H]4CC[C@H]5C(C)(C)C(O[C@@H]6OC[C@@H](O)[C@H](O)[C@H]6O)CC[C@@]56C[C@@]46CC[C@]3(C)[C@@H]12 (stereo partly specified)	6.11%
c1ccc2n[nH]nc2c1	2.23%
CCC(O)C(C)(C)C (stereo unspecified)	0.72%
CC(=O)OCc1ccco1	0.468%
COc1ccccc1[N+](=O)[O-]	-0.562%
CCCCC(CC)COCC1CO1 (stereo unspecified)	3.34%
N#CCc1ccccc1[N+](=O)[O-]	9.29%
Cc1cccc(C)c1[N+](=O)[O-]	0.27%
Cc1ccc2ccccc2c1[N+](=O)[O-]	0.736%

Compound	caspase-3 activation
CCCOCC(C)O (stereo unspecified)	-0.0977%
CSc1ccc(C=O)cc1	1.13%
CC(O)COC(C)(C)C (stereo unspecified)	0.99%
Fc1ccccc1	-0.0394%
NC(=O)NC(N)=O	-1.75%
C=CC(=O)NC(C)C	1.16%
O=C(O)c1ccc(Cl)cc1Cl	2.46%
C=C(C)C1CC=C(C)C(OC(C)=O)C1 (stereo unspecified)	-0.13%
O=C(O)c1ccccc1Cl	0.991%
CCOCCOCC	-1%
CC(C)=CCC/C(C)=C/C=O	-1.87%
C/C=C(/C)C#N	-1.52%
CC(C)(c1cc(Br)c(OCC(Br)CBr)c(Br)c1)c1cc(Br)c(OCC(Br)CBr)c(Br)c1 (stereo unspecified)	0.625%
Cc1cc(C(=O)O)ccc1[N+](=O)[O-]	0.0923%
CN(C)CCCNCCCN	0.289%
